# Test results reported in PubChem BioAssay AID489025 (Southern Research Specialized Biocontainment Screening …, 2010).
# Screen size: about 2,300 compounds; about 790 (34%) were called active. Some of the results follow. Results with a measured potency or affinity are listed apart. Unmarked numbers belong to inactive results. No rule for the calls is given here.
# Assay: THP-1 cell cytotoxicity, dose response, cytotoxicity control for non-replicating M. tuberculosis project (AID 489025)
# Settings: THP-1 cell viability; series mostly up to 40 µM; viability: at the top concentration
row,SMILES,viability [%]
1,COc1ccc(CN=C(C#N)C2=C(O)c3ccccc3C2=O)cc1,104
2,CC(C)CN1C(=O)CC(Sc2ccccc2C(=O)O)C1=O (stereo not given),105
3,CC(=O)c1c(C)n(C)c2ccc(OC(=O)c3ccco3)cc12,115
4,Cc1ccc(NC(=O)CCSc2nnc(Cc3ccccc3)o2)cc1,99.4
5,O=C(NCc1ccccc1CN1CCCC1)c1cc2ccccc2o1,102
6,Oc1ccc(Cl)cc1CNCc1ccc(F)cc1,87.3
7,Brc1ccc(-c2ccc(CNCc3ccccn3)o2)cc1,87.5
8,O=c1cc(C(F)(F)F)[nH]c2c(C(F)(F)F)cccc12,84.6
9,CN(C)CCN1C(=O)c2oc3ccccc3c(=O)c2C1c1cccc(Br)c1 (stereo not given),99.8
10,O=C(c1cc2ccccc2o1)N1CCN(Cc2ccccc2)CC1,98.5
11,O=C1CCC(=O)N1CNc1ccc(Oc2ccccc2)cc1,108
12,COC(=O)CCC(=O)Nc1sc(Cc2ccccc2)c(C)c1C(N)=O,87.3
13,O=C(c1ccc([N+](=O)[O-])o1)N1CCc2ccccc2C1,75.1
14,O=C(Nc1sc2c(c1C(=O)O)CCCC2)c1ccc(F)cc1,80.8
15,O=C(CCSc1nnc(-c2ccncc2)o1)Nc1ccc(Cl)cc1,92.8
16,CC1(C)CC(=O)c2cc(C(=O)NNc3ccccc3)c(=O)n(-c3ccccc3)c2C1,99.1
17,Cc1c(Cl)cccc1-c1ccc(CNCc2ccccn2)o1,72.4
18,CC(C)(C)CC(=O)NC(=S)NCc1ccco1,116
19,O=C(c1cc(F)ccc1F)C1CCCN(Cc2ccc3nonc3c2)C1 (stereo not given),99.4
20,COCc1[nH]nc2c1C(c1sccc1C)C(C#N)=C(N)O2 (stereo not given),105
21,CCOC(=O)N1CCC(N2CCCC(C(=O)c3ccc4cc(OC)ccc4c3)C2)CC1 (stereo not given),70.4
22,CCOC(=O)CNCCC(=O)c1ccc(Br)cc1,105
23,O=C(Nc1nccs1)c1ccc2ccccc2c1,98.3
24,O=C(NCc1cccs1)c1ccc([N+](=O)[O-])cc1,118

row,SMILES,viability [%]
1,CCOC(=O)c1cc(-c2csc(COc3ccc(Cl)cc3)n2)on1,104
2,CC(C)CCC1=NN(C(=O)c2ccco2)C(O)(C(F)(F)F)C1 (stereo not given),92.9
3,Cc1cc(C(=O)NNc2ccc(Cl)cc2)no1,96.8
4,O=C(NC(=S)NCCc1ccccc1)c1ccccc1,110
5,O=C(OCc1ccccn1)c1ccc(COc2ccccc2Cl)o1,84.8
6,Cc1n[nH]c(C)c1CCNC(=O)C1CCC(=O)N(Cc2ccccc2F)C1 (stereo not given),120
7,O=C(Nc1ccc(Cl)cc1)C1CCCC1,81.9
8,O=C(Nc1nc2ccccc2n1CCN1CCCC1)C1CCCCC1,106
9,Cn1c(CNc2ccccc2O)nc2ccccc21,98.4
10,C=CCn1c(NC(=O)c2ccccc2)nc2ccccc21,90.3
11,CCCCSc1nnc(-c2cc(Br)ccc2N)c(=O)[nH]1,99.5
12,O=C(c1ccc(Br)o1)N1CCC(Cc2ccccc2)CC1,79.1
13,CN1c2ccsc2/C(=N/Nc2ccccc2)CS1(=O)=O,78
14,CCc1ccc(N2CCN(CCNC(=O)Nc3ccc(OC)cc3)CC2)cc1,86
15,O=C1Nc2cc(C(=O)NCCCN3CCOCC3)ccc2S/C1=C/c1cccc(Cl)c1,95.3
16,COC(=O)c1ccc(N2CCN(CCNC(=O)Nc3ccc(OC)cc3)CC2)cc1,104
17,O=C1CC(N2CCSCC2)C(=O)N1CCc1ccccc1 (stereo not given),110
18,CCOC(=O)C(=O)Cc1nc2ccccc2s1,93
19,Cc1ccc(-c2nnc(COC(=O)c3cccs3)o2)cc1,80.8
20,O=C(COc1ccc2ccccc2c1)N1CCCC1,108
21,O=C(COC(=O)CCN1C(=O)/C(=C\C=C\c2ccccc2)SC1=S)Nc1cc(F)ccc1F,116
22,O=C(NCCN1C(=O)S/C(=C\c2ccccc2F)C1=O)C1CCN(S(=O)(=O)c2cccs2)CC1,121
23,O=C(O)CCCCCN1C(=O)/C(=C\c2ccncc2)SC1=S,80.8
24,CCOC(=O)Cn1cc(C#N)c2ccccc21,93.9

row,SMILES,viability [%]
1,CC1CCC/C(=C\Nc2ccc(C(=O)O)c(O)c2)C1=O (stereo not given),110
2,Cc1cccnc1NC(=O)C1COc2ccccc2O1 (stereo not given),94.9
3,N=c1oc2ccccc2cc1C(=O)Nc1ccccc1,98.9
4,Cc1cc(Cl)ccc1N(CC(=O)NCc1ccccc1)S(C)(=O)=O,107
5,CC(=O)c1ccc(NC(=O)c2cc(CC(C)C)on2)cc1,106
6,CN(CCS(=O)(=O)c1ccc(Cl)cc1)Cc1cccnc1,92.2
7,O=C(COc1ccc(Br)cc1)N/N=C1/SCC(=O)N1Cc1ccccc1,73.2
8,COC(=O)C(C)Oc1ccc2cc(-c3ccccc3)c(=O)oc2c1 (stereo not given),107
9,O=C(NC(=S)N1CCN(C/C=C/c2ccccc2)CC1)c1ccco1,95.4
10,O=C(Nc1nnc(COc2ccc(Cl)cc2)s1)c1ccco1,112
11,COc1ccc(NC(=O)C(=O)NNC(=O)C(C)Oc2ccc(Cl)cc2Cl)cc1 (stereo not given),82
12,C=CCN(CC=C)C(=O)Cc1ccc(F)cc1,99.9
13,C=C(C)C1Cc2c(C)nn(-c3nc(C)cc(C)n3)c2C1 (stereo not given),70.6
14,CCOC(=O)Cn1c(-c2ccccc2)ccc(C#N)c1=O,110
15,CC(=O)Nc1ccc(OC(=O)c2ccc(Br)c([N+](=O)[O-])c2)cc1,84.4
16,NCCNc1ccc([N+](=O)[O-])c2cccnc12,94.5
17,O=C1c2cccc3cc([N+](=O)[O-])cc(c23)C(=O)N1c1ccccc1O,99.6
18,O=c1cc(-c2ccccc2Cl)oc2ccc([N+](=O)[O-])c(O)c12,75.4
19,O=[N+]([O-])c1cnc(Nc2ccc(Cl)cn2)c([N+](=O)[O-])c1,82.7
20,Cc1ccc(OC(=O)c2sc3ncn(C)c(=O)c3c2C)cc1,107
21,CC(C)CN1C(=O)/C(=C(/C#N)C(=O)NC2CCCCC2)c2ccccc21,87.7
22,Cc1ccc(NC(=O)CO/N=C/c2ccccc2C)c(C)c1,83.8
23,COc1cc2[nH]c(Cl)c([N+](=O)[O-])c2cc1OC,93.2
24,CCOC(=O)c1csc(COc2ccc(OC)cc2)n1,117

row,SMILES,viability [%]
1,O=C(NCc1nnc(SC/C=C/c2ccccc2)o1)c1ccco1,104
2,O=C(CCNc1cccc(Cl)c1)c1ccco1,90.1
3,COC(=O)CCc1nc2c(C#N)c(-c3ccc(Cl)cc3)ccn2n1,110
4,O=C(CC1CCCC1)OCn1nnc2ccccc2c1=O,113
5,CCCCCCCCCCn1cc(C(C)=O)c(=O)[nH]c1=O,96
6,O=C(N/N=C/c1ccccn1)c1cc([N+](=O)[O-])cc([N+](=O)[O-])c1,88.4
7,O=C(O/N=C/c1ccc2c(c1)OCO2)c1ccc([N+](=O)[O-])cc1,106
8,CCOC(=O)COc1ccc2c(=O)c(-c3ccccc3)coc2c1,99.1
9,COc1ccc2c([N+](=O)[O-])c(N3CCCC3)[nH]c2c1,107
10,CC(C)(C)NCc1cc(Br)ccc1OC1CCCC1,85.1
11,CC(C)(C)c1cc(CN2CCN(CCO)CC2)cc(C(C)(C)C)c1O,117
12,CN(C)CCC(=O)N1c2ccccc2Sc2ccc(C(F)(F)F)cc21,91.5
13,O=C(NCC1CCCCC1)c1ccco1,124
14,Brc1c(-c2ccc3c(c2)OCO3)nc2ncccn12,95.2
15,CCn1cc(C(=O)O)c(=O)c2cc(F)c(N3CCN(C(=S)NC(=O)c4ccccc4)CC3)cc21,85.6
16,CCCNC(=O)NC(=O)COc1ccc2oc3ccccc3c2c1,102
17,CC(C)(C)c1ccc(S(=O)(=O)NNC(=O)c2cc3ccccc3[nH]2)cc1,81.2
18,O=C(COc1ccc2ccccc2c1)Nc1nccs1,121
19,COc1ccc(C(=O)CCS(=O)(=O)c2ccc(C)cc2)cc1OC,98.5
20,CCOC(=O)c1ccc(-n2c(CCC(=O)O)ccc2-c2cccs2)cc1,119
21,CC(C)Cc1nnc(NC(=O)CCS(=O)(=O)c2ccc(Cl)cc2)s1,106
22,CCOC(=O)c1csc(NC(=O)COc2ccc(Cl)cc2Cl)n1,104
23,COCCSc1nnc(NC(=O)CCS(=O)(=O)Cc2ccccc2)s1,106
24,O=C(COC(=O)c1ccccc1)NCc1cccs1,107

row,SMILES,viability [%]
1,Cc1ccc(OC(=O)c2ccc(Br)o2)cc1,86
2,CC(=O)NCCOC(=O)Nc1sc(=S)n(C)c1C,111
3,O=C(CCNc1cccc(Cl)c1)c1cccs1,109
4,NC(=S)n1[nH]c(-c2ccc([N+](=O)[O-])cc2)c(N=Nc2ccc(O)cc2)c1=O,82.1
5,Cc1ccccc1-n1c(C)cc(/C=N/NC(=O)c2ccncc2)c1C,92.3
6,Cc1ccc(/C=N/NC(=O)c2ccncc2)o1,97.5
7,Cc1cc(OCc2cc(C(=O)N(C)CCc3cnn(C)c3)no2)cc(C)c1Cl,81.1
8,c1ccc2cc(OCCCn3ccnc3)ccc2c1,78
9,c1ccc(-c2ccccc2OCCCCn2ccnc2)cc1,76.9
10,Cc1ccc(OCCCCn2ccnc2)c([N+](=O)[O-])c1,78.2
11,Cc1cc(OCCCn2ccnc2)ccc1C(C)C,70.4
12,COc1ccc(-c2noc(-c3cc4ccccc4oc3=O)n2)cc1,104
13,CCCOc1ccc(N2CC(C(=O)Nc3ccccn3)CC2=O)cc1 (stereo not given),113
14,O=S(=O)(Nc1nccs1)c1ccc(NCc2cc(Br)cc(Br)c2O)cc1,102
15,COCC(=O)Nc1ccccc1NC(C)=O,104
16,S=C(Nc1ccc2c(c1)OCO2)Nc1ccc2c(c1)OCO2,90
17,O=C1CC(Sc2ncccn2)C(=O)N1c1ccccc1C(F)(F)F (stereo not given),113
18,CCOc1c(OC(C)=O)ccc(/C=C2\N=C(SCC)SC2=O)c1[N+](=O)[O-],121
19,Cc1c(C(=O)N(C)C)sc2nc(-c3ccccn3)[nH]c(=O)c12,95.8
20,CCCCOC(=O)c1ccc(NC(=O)C2CCCO2)cc1 (stereo not given),81
21,COCCNC(=O)c1cc2cc(Cl)cc(Cl)c2oc1=O,106
22,COC(=O)c1cc2c(ccc3ccccc32)oc1=O,77.5
23,C=CCOc1ccc(CNCCO)cc1OCC,115
24,O=S(=O)(c1ccc(Cl)c2ccccc12)N1CCCC1,89.1
